Experiment [1] in a line: ATG_GLI_CIS: Attagene CIS-FACTORIAL HepG2 Assay for human Zinc Finger Protein GLI1 (AID 2282945). As to conditions: HepG2, Attagene cis-factorial reporter mRNA, GLI element; actives raise or lower the signal. The gist of the method:
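HepG2 cells transiently transfected with cis-promoter multiplexed reporter units report endogenous transcription factor activity. After 24 h chemical exposure, reporter mRNA was quantified by RT-PCR, 6-FAM labelling, HpaI digestion and capillary electrophoresis, with bidirectional fitting against DMSO.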

Experiment [2] concerns the target Bile acid receptor (Homo sapiens) (UniProt Q96RI1). The experiment is described as follows: ATG_IR1_CIS: Attagene CIS-FACTORIAL HepG2 Assay for human Nuclear Receptor Subfamily 1 Group H Member 4 (NR1H4), IR1 submotif (AID 2282946). As to conditions: IR1 reporter transcription, actives raise or lower the signal. The gist of the method: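 Transient MRTU transfection, HepG2; 24 h dosing; RNA → RT-PCR → 6-FAM primer extension → HpaI digest → capillary electrophoresis fluorescence. Gain/loss of signal fitted relative to DMSO.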

The nature of experiment [3]: ATG_GRE_CIS: Attagene CIS-FACTORIAL HepG2 Assay for human Glucocorticoid Response Elements (GRE) (AID 2282947). As to conditions: HepG2 GRE cis-reporter, Attagene multiplex mRNA; actives raise or lower the signal. The gist of the method: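 HepG2 cells transiently transfected with multiple cis-promoter reporter units measure endogenous TF activity; 24 h compound exposure. Reporter mRNA quantified by RT-PCR, FAM labelling, HpaI digestion and capillary electrophoresis; bidirectional fit vs DMSO baseline.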

A short description of experiment [4]: ATG_ISRE_CIS: Attagene CIS-FACTORIAL HepG2 Assay for human Interferon Regulatory Factor 1 (IRF1) binding to an Interferon-Stimulated Response Element (ISRE) (AID 2282948). The note with it: HepG2 ISRE cis-reporter (Attagene), mRNA transcription readout; actives raise or lower the signal. The gist of the method:
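Transiently transfected HepG2 cells carrying cis-element reporter units, dosed 24 hours. Reporter mRNA quantified by RT-PCR, fluorescent primer extension, HpaI digestion and capillary electrophoresis. Bidirectional fitting relative to DMSO.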

Experiment [5] can be described thus: ATG_M_32_CIS: Attagene CIS-FACTORIAL HepG2 Assay for M32 Transcription Factor (Internal Marker) (AID 2282949).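 Further: background control marker of the multiplexed CIS panel rather than a real target.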 As to conditions: HepG2 Attagene cis-factorial M32 reporter, mRNA; actives raise or lower the signal. The gist of the method:
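Internal background marker read-out: RT-PCR/capillary electrophoresis fluorescence of reporter transcripts from transiently transfected HepG2 cells after 24 h chemical exposure. Activity fitted bidirectionally relative to DMSO negative control.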

The nature of experiment [6]: ATG_M_06_CIS: Attagene CIS-FACTORIAL HepG2 Assay for M06 Transcription Factor (Internal Marker) (AID 2282950). The note with it: HepG2 Attagene CIS-FACTORIAL M06 internal marker reporter; actives raise or lower the signal. The gist of the method: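 Fluorescence-labelled RT-PCR products from cis-promoter reporter units, cut with HpaI and resolved by capillary electrophoresis, give the signal. Cells are human HepG2, dosed for 24 h. Serves as background control, fitted relative to DMSO.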

Experiment [7] has as its target Hypoxia-inducible factor 1-alpha (Homo sapiens) (UniProt Q16665). The experiment is described as follows: ATG_HIF1a_CIS: Attagene CIS-FACTORIAL HepG2 Assay for human Hypoxia Inducible Factor 1 (HIF1A) (AID 2282951). The note with it: HepG2 Attagene cis-factorial HIF1a reporter transcription; actives raise or lower the signal. The gist of the method: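 Transient MRTU transfection of human HepG2 liver cells, 24 h compound treatment, then total RNA isolation, oligo(dT) reverse transcription, PCR amplification, fluorescent labelling and capillary electrophoresis of reporter fragments. Gain or loss relative to DMSO.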

Experiment [8] deals with Hepatocyte nuclear factor 6 (Homo sapiens) (UniProt Q9UBC0). Kind of experiment: ATG_HNF6_CIS: Attagene CIS-FACTORIAL HepG2 Assay for human Hepatocyte Nuclear Factor 6 (HNF6) (AID 2282952). The note with it: HepG2 Attagene cis-factorial HNF6 reporter transcription; actives raise or lower the signal. The gist of the method:
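HepG2 cells transiently transfected with cis-element-driven multiplexed reporter units measuring endogenous transcription factor activity. After 24 h exposure, reporter mRNA quantified by RT-PCR, FAM-labelled fragments and capillary electrophoresis; bidirectional fitting versus DMSO.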

Experiment [9] has as its target Heat shock factor protein 1 (Homo sapiens) (UniProt Q00613). Kind of experiment: ATG_HSE_CIS: Attagene CIS-FACTORIAL HepG2 Assay for human Heat Shock Transcription Factor 1 (HSE) (AID 2282953). The note with it: HepG2 HSE cis-reporter, Attagene RNA transcription; actives raise or lower the signal. The gist of the method: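 After a 24 h incubation with test chemical, transfected HepG2 cells were harvested for RNA; reporter transcripts were measured by RT-PCR and capillary electrophoresis. Values reflect gain or loss of signal relative to DMSO.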

In experiment [10] the target is Paired box protein Pax-6 (Homo sapiens) (UniProt P26367). Kind of experiment: ATG_Pax6_CIS: Attagene CIS-FACTORIAL HepG2 Assay for human Paired Box 6 (PAX6) (AID 2282956). As to conditions: HepG2 CIS-FACTORIAL PAX6 reporter transcription, RNA readout; actives raise or lower the signal. The gist of the method: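 HepG2 cells transiently transfected with cis-promoter-driven multiplexed reporter units sensing endogenous transcription factor activity; 24 h chemical exposure. Reporter mRNA quantified by RT-PCR, 6-FAM labelling, HpaI digestion and capillary electrophoresis; bidirectional fit versus DMSO baseline.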
Sequence of Paired box protein Pax-6 (Homo sapiens) (P26367 whole entry, looked up): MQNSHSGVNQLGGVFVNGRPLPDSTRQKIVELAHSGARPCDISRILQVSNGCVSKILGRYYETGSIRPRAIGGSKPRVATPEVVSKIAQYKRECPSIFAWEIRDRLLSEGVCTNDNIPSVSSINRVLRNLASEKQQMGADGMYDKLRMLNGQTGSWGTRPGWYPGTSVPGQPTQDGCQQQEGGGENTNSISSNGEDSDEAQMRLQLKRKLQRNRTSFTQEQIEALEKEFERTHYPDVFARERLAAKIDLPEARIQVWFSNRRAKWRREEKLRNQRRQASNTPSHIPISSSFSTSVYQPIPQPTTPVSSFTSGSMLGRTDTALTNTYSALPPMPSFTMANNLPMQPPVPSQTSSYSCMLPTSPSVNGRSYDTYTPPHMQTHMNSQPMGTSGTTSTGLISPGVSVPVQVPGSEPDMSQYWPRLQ

Experiment [11] in a line: ATG_PXRE_CIS: Attagene CIS-FACTORIAL HepG2 Assay for human Pregnane X Receptor Element (PXRE) (AID 2282957). As to conditions: HepG2 Attagene CIS-FACTORIAL PXRE reporter, mRNA; actives raise or lower the signal. The gist of the method:
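HepG2 cells transiently transfected with cis-element-driven multiplexed reporter units; after 24 h chemical exposure, reporter mRNA measured by RT-PCR, 6-FAM labelling, HpaI digestion and capillary electrophoresis. Bidirectional fitting relative to DMSO.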

Experiment [12] is described as follows: ATG_PPRE_CIS: Attagene CIS-FACTORIAL HepG2 Assay for human Peroxisome Proliferator-activated Response Element (PPRE) (AID 2282958). As to conditions: HepG2 PPRE cis-element reporter, Attagene transcription factor profiling; actives raise or lower the signal. The gist of the method:
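HepG2, transient MRTU transfection (cis promoter elements, endogenous TFs). 24 h dosing. RNA → oligo(dT) RT → PCR → 6-FAM primer extension → HpaI digest → CE. Bidirectional fit vs DMSO.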

Experiment [13] is described as follows: ATG_RORE_CIS: Attagene CIS-FACTORIAL HepG2 Assay for human RAR-related Orphan Receptor Element (RORE) (AID 2282959). The note with it: HepG2 Attagene cis-factorial RORE reporter, mRNA; actives raise or lower the signal. The gist of the method: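 Transient MRTU transfection of human HepG2 liver cells (FuGene 6); 24 h compound exposure; TriZol RNA, oligo(dT) RT, PCR, FAM labeling, HpaI cut, CE fragment analysis. DMSO = negative control/baseline.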

Experiment [14] is described as follows: ATG_Sox_CIS: Attagene CIS-FACTORIAL HepG2 Assay for human SRY-box transcription factor (SOX) (AID 2282960). The note with it: HepG2 Attagene cis-factorial SOX reporter, mRNA; actives raise or lower the signal. The gist of the method: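 Endogenous factor activity in human liver HepG2 cells carrying transfected cis-regulated reporter units. RNA taken 24 h post-dose, reverse-transcribed, PCR-amplified and sized by capillary electrophoresis. Gain or loss of signal fitted relative to DMSO.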

For experiment [15], the target named is Transcription factor Sp1 (Homo sapiens) (UniProt P08047). The experiment is described as follows: ATG_Sp1_CIS: Attagene CIS-FACTORIAL HepG2 Assay for human Specificity Protein 1 (Sp1) (AID 2282961). As to conditions: HepG2 Sp1 cis-reporter transcription, actives raise or lower the signal. The gist of the method: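 Transient MRTU-transfected HepG2, 24 h compound exposure. Total RNA → oligo(dT) RT → PCR of reporter → 6-FAM primer extension → HpaI digest → CE. Endpoint fitted both directions vs DMSO.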
Sequence of Transcription factor Sp1 (Homo sapiens) (P08047 whole entry, looked up): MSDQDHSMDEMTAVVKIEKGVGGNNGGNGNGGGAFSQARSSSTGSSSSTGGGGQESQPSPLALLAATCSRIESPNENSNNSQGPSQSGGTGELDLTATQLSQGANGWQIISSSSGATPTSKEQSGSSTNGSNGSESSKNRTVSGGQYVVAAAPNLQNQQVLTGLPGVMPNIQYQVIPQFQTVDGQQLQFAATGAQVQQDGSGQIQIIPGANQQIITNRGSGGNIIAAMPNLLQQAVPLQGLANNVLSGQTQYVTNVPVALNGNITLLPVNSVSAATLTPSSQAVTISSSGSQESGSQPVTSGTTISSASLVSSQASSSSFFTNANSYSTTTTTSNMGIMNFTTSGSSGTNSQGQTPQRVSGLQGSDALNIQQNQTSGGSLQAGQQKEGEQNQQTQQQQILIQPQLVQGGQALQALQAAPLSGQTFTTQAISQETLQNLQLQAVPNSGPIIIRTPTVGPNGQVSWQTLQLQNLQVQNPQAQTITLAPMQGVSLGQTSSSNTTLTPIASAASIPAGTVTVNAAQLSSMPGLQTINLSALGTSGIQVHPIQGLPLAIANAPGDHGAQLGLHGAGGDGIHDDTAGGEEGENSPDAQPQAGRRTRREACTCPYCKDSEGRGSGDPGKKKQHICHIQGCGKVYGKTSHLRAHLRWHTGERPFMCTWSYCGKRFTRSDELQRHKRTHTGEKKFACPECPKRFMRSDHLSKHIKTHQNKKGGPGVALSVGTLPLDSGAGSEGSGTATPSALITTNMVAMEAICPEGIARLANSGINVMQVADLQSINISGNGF

The nature of experiment [16]: ATG_SREBP_CIS: Attagene CIS-FACTORIAL HepG2 Assay for human Sterol Regulatory Element Binding (SREBP) (AID 2282962). As to conditions: HepG2 Attagene cis-factorial SREBP reporter, mRNA; actives raise or lower the signal. The gist of the method:
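HepG2 cells transiently transfected with multiplexed cis-promoter reporter units sensing endogenous transcription factors; reporter mRNA measured 24 h after dosing by RT-PCR, 6-FAM labeling, HpaI digestion and capillary electrophoresis. Bidirectional fit versus DMSO.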

The target in experiment [17] is Signal transducer and activator of transcription 3 (Homo sapiens) (UniProt P40763). Kind of experiment: ATG_STAT3_CIS: Attagene CIS-FACTORIAL HepG2 Assay for human Signal Transducer and Activator of Transcription 3 (STAT3) (AID 2282963). The note with it: HepG2, Attagene cis-factorial STAT3 reporter transcription; actives raise or lower the signal. The gist of the method:
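HepG2 cells transiently transfected with cis-element-driven multiple reporter transcription units; after 24 h chemical exposure, reporter mRNA measured by RT-PCR, 6-FAM primer-extension labelling, HpaI digestion and capillary electrophoresis. Bidirectional fitting versus DMSO baseline.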

The nature of experiment [18]: ATG_TA_CIS: Attagene CIS-FACTORIAL HepG2 Assay for human TA Basal Promoter (AID 2282964). The note with it: HepG2 Attagene CIS-factorial TA basal promoter reporter; actives raise or lower the signal. The gist of the method:
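Multiplexed mRNA reporter assay, HepG2, 24 h. Reporter cDNA amplified, 6-FAM primer-extended, HpaI-cut, CE-sized; DMSO = negative control and baseline.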

Experiment [19] can be described thus: ATG_MRE_CIS: Attagene CIS-FACTORIAL HepG2 Assay for human Metal Responsive Element (MRE) (AID 2282954). As to conditions: HepG2 MRE cis-reporter transcription, Attagene multiplex; actives raise or lower the signal. The gist of the method: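 HepG2 cells transiently transfected with multiple cis-element reporter units measure endogenous MTF1-driven transcription. After 24 h compound exposure, reporter mRNA is quantified by RT-PCR with 6-FAM labelling, HpaI digestion and capillary electrophoresis; bidirectional fits versus DMSO.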

Experiment [20] can be described thus: ATG_PBREM_CIS: Attagene CIS-FACTORIAL HepG2 Assay for human Phenobarbital-responsive Enhancer Module (PBREM) (AID 2282955). The note with it: HepG2 PBREM cis-reporter, Attagene multiplexed transcription; actives raise or lower the signal. The gist of the method: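 Endogenous transcription factors in human liver HepG2 cells drive a PBREM cis-element reporter, whose transcript level after 24 h treatment is quantified by RT-PCR with capillary electrophoresis; activity fitted in both directions against DMSO.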

Active and inactive are the calls of the source. How the source made its calls: active means hit-call score of the fitted dose curve at least 0.9, where 1 is the maximum; inactive means score below 0.9. Peptide text beside a SMILES is read from it.

Sequence of Signal transducer and activator of transcription 3 (Homo sapiens) (P40763 whole entry, looked up): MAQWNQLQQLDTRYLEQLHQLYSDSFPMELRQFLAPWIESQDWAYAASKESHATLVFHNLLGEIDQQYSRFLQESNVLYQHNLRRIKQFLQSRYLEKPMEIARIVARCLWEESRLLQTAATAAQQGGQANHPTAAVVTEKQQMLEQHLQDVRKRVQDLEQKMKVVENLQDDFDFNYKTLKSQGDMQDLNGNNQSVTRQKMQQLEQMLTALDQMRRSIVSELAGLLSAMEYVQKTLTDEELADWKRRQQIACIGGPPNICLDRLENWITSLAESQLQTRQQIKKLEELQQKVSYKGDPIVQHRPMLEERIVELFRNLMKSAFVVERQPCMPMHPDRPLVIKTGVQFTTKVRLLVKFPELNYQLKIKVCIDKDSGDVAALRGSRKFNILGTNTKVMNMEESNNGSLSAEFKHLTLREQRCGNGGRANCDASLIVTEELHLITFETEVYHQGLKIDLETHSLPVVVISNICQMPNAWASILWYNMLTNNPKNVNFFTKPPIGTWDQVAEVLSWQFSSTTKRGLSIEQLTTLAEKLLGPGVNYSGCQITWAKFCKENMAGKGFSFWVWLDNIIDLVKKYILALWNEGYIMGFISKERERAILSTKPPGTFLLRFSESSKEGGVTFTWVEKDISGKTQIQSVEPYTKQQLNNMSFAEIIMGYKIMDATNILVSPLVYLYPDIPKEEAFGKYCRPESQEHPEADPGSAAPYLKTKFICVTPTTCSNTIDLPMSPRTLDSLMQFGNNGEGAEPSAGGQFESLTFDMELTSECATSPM
Sequence of Hypoxia-inducible factor 1-alpha (Homo sapiens) (Q16665 whole entry, looked up, the tested form may be a part): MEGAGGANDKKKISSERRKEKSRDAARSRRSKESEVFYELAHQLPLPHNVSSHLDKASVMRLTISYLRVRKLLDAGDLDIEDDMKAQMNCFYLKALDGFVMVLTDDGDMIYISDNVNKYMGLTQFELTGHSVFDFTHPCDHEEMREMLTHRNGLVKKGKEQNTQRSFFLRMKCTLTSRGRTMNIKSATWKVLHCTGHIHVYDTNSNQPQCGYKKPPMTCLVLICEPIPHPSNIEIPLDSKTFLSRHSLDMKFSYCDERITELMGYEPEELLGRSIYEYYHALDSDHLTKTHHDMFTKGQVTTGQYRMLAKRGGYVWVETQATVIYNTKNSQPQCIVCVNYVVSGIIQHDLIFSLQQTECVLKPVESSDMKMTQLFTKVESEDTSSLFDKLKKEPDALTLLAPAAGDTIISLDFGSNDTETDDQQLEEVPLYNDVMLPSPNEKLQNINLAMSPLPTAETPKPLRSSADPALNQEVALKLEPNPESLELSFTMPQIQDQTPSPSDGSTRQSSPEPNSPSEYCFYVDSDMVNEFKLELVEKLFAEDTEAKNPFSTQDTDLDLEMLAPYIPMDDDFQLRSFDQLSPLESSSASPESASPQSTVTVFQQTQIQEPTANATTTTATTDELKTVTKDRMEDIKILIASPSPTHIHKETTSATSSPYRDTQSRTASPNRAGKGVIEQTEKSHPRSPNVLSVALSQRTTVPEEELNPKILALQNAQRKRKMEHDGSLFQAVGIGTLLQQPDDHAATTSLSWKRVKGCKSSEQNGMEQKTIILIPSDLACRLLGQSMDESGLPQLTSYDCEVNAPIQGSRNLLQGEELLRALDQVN
Sequence of Heat shock factor protein 1 (Homo sapiens) (Q00613 whole entry, looked up): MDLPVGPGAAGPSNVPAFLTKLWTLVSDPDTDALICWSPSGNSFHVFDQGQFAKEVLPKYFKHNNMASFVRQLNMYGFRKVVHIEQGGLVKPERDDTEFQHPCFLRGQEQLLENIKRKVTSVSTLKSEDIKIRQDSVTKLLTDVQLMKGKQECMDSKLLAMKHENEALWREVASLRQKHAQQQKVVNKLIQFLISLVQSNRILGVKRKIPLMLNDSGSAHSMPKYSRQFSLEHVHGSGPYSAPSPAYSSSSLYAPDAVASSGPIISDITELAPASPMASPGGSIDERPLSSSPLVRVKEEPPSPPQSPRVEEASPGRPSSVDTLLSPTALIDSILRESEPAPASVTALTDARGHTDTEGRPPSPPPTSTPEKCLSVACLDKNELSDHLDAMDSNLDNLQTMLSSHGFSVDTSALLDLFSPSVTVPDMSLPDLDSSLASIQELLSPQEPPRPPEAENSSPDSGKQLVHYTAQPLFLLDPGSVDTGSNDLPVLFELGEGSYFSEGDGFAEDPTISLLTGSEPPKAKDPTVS
Sequence of Bile acid receptor (Homo sapiens) (Q96RI1 whole entry, looked up): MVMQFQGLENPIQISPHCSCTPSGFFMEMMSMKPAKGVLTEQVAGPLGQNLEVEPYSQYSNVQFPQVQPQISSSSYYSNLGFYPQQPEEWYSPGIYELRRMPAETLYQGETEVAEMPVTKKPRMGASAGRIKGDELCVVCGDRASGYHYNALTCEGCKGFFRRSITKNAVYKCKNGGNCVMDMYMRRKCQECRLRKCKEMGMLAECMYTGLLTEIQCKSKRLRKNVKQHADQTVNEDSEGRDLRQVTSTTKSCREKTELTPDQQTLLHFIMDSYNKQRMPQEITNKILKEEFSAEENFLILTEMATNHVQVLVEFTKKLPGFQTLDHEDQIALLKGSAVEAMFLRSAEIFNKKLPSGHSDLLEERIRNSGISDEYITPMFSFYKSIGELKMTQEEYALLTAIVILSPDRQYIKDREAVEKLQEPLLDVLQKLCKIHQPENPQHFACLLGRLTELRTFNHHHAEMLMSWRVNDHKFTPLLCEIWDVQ
Sequence of Hepatocyte nuclear factor 6 (Homo sapiens) (Q9UBC0 whole entry, looked up, the tested form may be a part): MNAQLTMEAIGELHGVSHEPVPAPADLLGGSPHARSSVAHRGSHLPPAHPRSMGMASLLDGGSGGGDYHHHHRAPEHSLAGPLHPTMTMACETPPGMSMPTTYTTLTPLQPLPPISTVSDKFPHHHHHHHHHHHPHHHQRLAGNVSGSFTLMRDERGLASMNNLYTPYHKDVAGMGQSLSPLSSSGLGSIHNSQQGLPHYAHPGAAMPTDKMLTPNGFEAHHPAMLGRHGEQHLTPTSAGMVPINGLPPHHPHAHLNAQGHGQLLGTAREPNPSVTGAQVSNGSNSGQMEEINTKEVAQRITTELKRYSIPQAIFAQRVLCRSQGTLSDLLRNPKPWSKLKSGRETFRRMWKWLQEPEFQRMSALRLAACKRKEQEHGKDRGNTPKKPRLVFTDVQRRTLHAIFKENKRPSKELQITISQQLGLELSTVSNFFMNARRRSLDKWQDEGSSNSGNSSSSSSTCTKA

For orientation: AC50 means the concentration at which the activity in the assay is half-maximal. Turning to `CC1(C)C(=O)N(CO)C(=O)N1CO`, the outcome in experiment [1], in experiment [2], in experiment [3], in experiment [4], in experiment [5] and in [6] was inactive. Further, the result in [7], in experiment [8], in experiment [9], in experiment [10], in [12] and in [13] was inactive. The result in experiment [14], in experiment [15], in experiment [16], in experiment [17] and in [18] was inactive. Further, the AC50 in experiment [11] is 27.8 µM (active).

`CCOC(=O)OC(=O)OCC`: the compound was called inactive in [1], in experiment [2], in [3], in experiment [4], in experiment [5] and in experiment [6]. The call in experiment [7], in [8], in experiment [19], in [20], in experiment [10] and in experiment [12] was inactive. Moreover, the compound was classed as inactive in experiment [14], in [15], in [16], in experiment [17] and in experiment [18].

In the case of `COC(=O)[C@H](Cc1ccccc1)NC(=O)[C@@H](N)CC(=O)O` (H-Asp-Phe-OMe), the compound was classed as inactive in [1], in [2], in [3], in experiment [4], in [5] and in [6]. The compound was classed as inactive in experiment [7], in experiment [8], in experiment [9], in experiment [19], in [10] and in experiment [11]. In addition, the outcome in experiment [14], in experiment [15], in [16], in experiment [17] and in [18] was inactive.

In the case of `CC(C=O)c1ccccc1` (centres undefined), the call in [1], in experiment [2], in experiment [3], in [4], in experiment [5] and in experiment [6] was inactive. For the same compound, the compound was called inactive in [7], in experiment [8], in experiment [9], in [19], in experiment [12] and in [13]. Besides, the compound was classed as inactive in experiment [14], in experiment [15], in [17] and in experiment [18]. The AC50 in [11] is 6.81 µM (active).

For the origin of these results see PubChem BioAssay (EPA / NIEHS).
